Screening results as filed in PubChem BioAssay.
Compounds with a hit are over-represented: about 8% of the library has one in this group of screens.
HCMV antiviral: human cytomegalovirus inhibition; AID 1259415; HFF cells, HCMV-luciferase reporter, 72 h; stronger effect = lower value; activity change, negative = inhibition, % at 57.5 µM; 410,000 compounds, 4.5% hits; in the data active = activity change below about -60%; inconclusive = no clear call, values can overlap the other calls; inactive = above about -39%
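Compounds were evaluated in HFFs infected with an HCMV luciferase reporter virus (MOI 1 PFU/cell). Luciferase in lysates collected 72 h post infection served as the replication measure.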
SARS PLP yeast: inhibitors of SARS-CoV papain-like protease in yeast. S. cerevisiae expressing SARS-CoV PLpro, growth rescue. Potency, µM (titrated, usually from 32.9 µM), usual class: activators. 330,000 compounds, 0.19% hits. AID 485353; calls by dose curve; also: nearly all actives have a fitted effect of over 55% in size
FMDV antiviral: antivirals against foot and mouth disease virus; FMDV antiviral cell-based qHTS; Potency, µM (doses to about 57.9 µM), most hits filed as inhibitors; 410,000 compounds, 1.2% hits; calls by dose curve; tested in HEK293T cells; also: read-out not given here; nearly all actives have a fitted effect of over 45% in size
LASV entry inh: inhibitors of Lassa virus binding or cell entry; 300,000 compounds, 1.2% hits; Potency, µM (highest dose often 37.9 µM), usual class: inhibitors; Lassa virus pseudotype entry inhibition, cell reporter; calls by dose curve; tested in HEK293 cells; also: nearly all actives have a fitted effect of over 50% in size
MARV entry inh: inhibitors of Marburg virus binding or cell entry; Marburg virus pseudotyped entry inhibition, cell reporter; Potency, µM (series often up to 37.8 µM), actives largely listed as inhibitors; 300,000 compounds, 1.8% hits; AID 540276; calls by dose curve; tested in HEK293 cells
HCV inh: inhibitors of hepatitis C virus infection. Huh7.5.1 HCVcc-Cre infection, luciferase reporter, 44 h. Potency, µM (doses to about 41.8 µM), actives largely listed as inhibitors. 340,000 compounds, 3.4% hits; active = well fitted inhibition curve with a large enough effect; inconclusive = small, poorly fitted or top-dose-only effect, or another doubt; inactive = no such curve, though single readings can be large or run the other way
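After 44 h co-culture of compound, cells and HCVcc-Cre (~0.5 moi), substrate is added for 15 min at room temperature and luciferase measured over 15 sec. Cells were seeded at 1,000/well and pre-cultured 4 h.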
A number is an active result; - = inactive; ? = inconclusive; . = no result given.

SMILES	HCMV antiviral	SARS PLP yeast	FMDV antiviral	LASV entry inh	MARV entry inh	HCV inh
CCOC(=O)C1CCN(CC(=O)Nc2c(C(=O)OC)[nH]c3cccc(Cl)c23)CC1	-	-	-	-	-	-
COC(=O)N(C=Cc1ccc(OC)cc1)CCc1ccc(OC)c(OC)c1	.	.	.	.	-	.
Cc1nc2nc(NC(=O)c3ccc(F)cc3)[nH]n2c(=O)c1Cc1ccccc1	-	.	-	-	-	.
COc1ccc(C(=O)NC(=C(Cl)Cl)S(=O)(=O)c2ccc(C)cc2)cc1	-	-	-	.	.	-
CN(C)c1ccc(CNC(=O)C2CCN(S(=O)(=O)c3ccc4c(ccn4C)c3)CC2)cc1	-	.	-	-	.	.
COc1ccc(-n2nnnc2C2CCN(S(=O)(=O)c3cccc(C(F)(F)F)c3)CC2)cc1	-	.	-	-	-	.
CCCCn1c2c(c(=N)c3ccccc31)CCC2	-	-	-	-	-	-
CCc1ccc(C(=O)CCC(=O)Nc2cccc(S(=O)(=O)N3CCCCC3)c2)cc1	-	-	-	-	?	10µM
Cc1nn(C(=O)c2cccc(F)c2)c(C)c1S(=O)(=O)N1CCOCC1	-81	.	-	-	.	.
COc1cccc([C@@H]2NC(=O)CC=C[C@H](C)[C@H](c3cccc(OC)c3)NC(=O)CC=C[C@H]2C)c1	.	.	.	.	-	.
COC(=O)c1c(C)oc2ccc(N(C(=O)c3ccncc3)S(=O)(=O)c3ccccc3)cc12	-	-	-	?	?	?
CC1=C(C)Cc2c(nnn2-c2nc(C)nc3sc4c(c23)CCCC4)C1	.	.	.	.	-	.
CCOc1ccc(NC(=O)CN(C)C(=O)C2CCN(c3ncnc4sc(C)c(C)c34)CC2)cc1OCC	-68	-	?	-	?	.
O=[N+]([O-])c1cc(Br)c(Nc2ccccc2)c([N+](=O)[O-])c1	-85	-	?	.	.	?
CC(=O)c1c(C)n(-c2ccccc2)c2ccc(OCC(N)=O)cc12	?	-	-	.	-	?
Oc1ccc(CCNc2ncnc3ccc(Cl)cc23)cc1	-98	-	10µM	.	.	3.2µM
CCc1ccc(S(=O)(=O)N(C(C)=O)c2ccc3oc4c(c3c2)CCCC4)cc1	-91.6	.	-	-	-	.
Cc1ncsc1CCOC(=O)c1ccc(N2CCOCC2)c([N+](=O)[O-])c1	-61	-	-	.	.	-
COc1cc(NC(=O)c2cc(-c3cccnc3)nc3ccc(Br)cc23)cc(OC)c1	-	-	?	11µM	?	?
CCn1c(SCC(=O)N2CCN(c3ccccc3)CC2)nnc1-c1c[nH]c2ccccc12	-75	-	?	.	.	8.9µM
Cc1ccc(NCC(=O)Nc2cccc(S(=O)(=O)N(C)C)c2)cc1S(=O)(=O)N1CCCCCC1	-81.2	-	?	?	?	10µM
Cc1ccc(Nc2nc3ccc(C)cc3nc2-n2nc(C)cc2C)c(C)c1	-	.	-	-	-	.
Cn1cc([N+](=O)[O-])c(C(=O)Nc2ccc(Br)cn2)n1	-65	-	-	-	-	11µM
COCCn1c(C)cc(O)c(C(c2ccc(Cl)cc2)N2CCCCC2)c1=O (centres undefined)	-	.	-	-	.	.
CC1=Nc2ccccc2/C1=C\c1sc(Nc2ccc(C)cc2)nc1O	-89	-	-	?	?	?
SMILES	HCMV antiviral	SARS PLP yeast	FMDV antiviral	LASV entry inh	MARV entry inh	HCV inh
COC(=O)Cn1c(=N)n(CCN2CCCCC2)c2ccccc21	-	-	-	-	-	-
C/C(N)=C(/C#N)C(=O)CSc1nnc(-c2ccccc2Br)o1	-	-	-	?	6.3µM	-
CCOC(=O)Cc1csc(NC(=S)NC(=O)c2ccc(C)cc2)n1	-96	-	-	.	.	-
CC(C)OC(=O)c1c(-c2ccc(C(C)C)cc2)csc1NC(=O)C1CCCO1 (centres undefined)	-	-	?	5.62µM	?	-
COc1ccc(NS(=O)(=O)c2cc(NC(=O)c3cccnc3Cl)ccc2N2CCCC2)cc1	-	-	-	.	.	?
Cn1c(NC[C@@H](O)c2ccccc2)nc2c1c(=O)n(Cc1ccc(Cl)cc1)c(=O)n2C	.	.	.	.	-	.
CCN(CCCNc1ncnc2nc[nH]c12)c1cccc(C)c1	-76	-	?	.	.	?
COCCn1cc(C(=S)N2CCOCC2)c2ccccc21	-	-	-	-	-	-
Cc1ccccc1C(=O)N1CCN(c2ccc([N+](=O)[O-])c(NCc3ccco3)c2)CC1	-	-	-	-	?	13µM
CC(C)n1ncc2c(C(=O)Nc3cccc(S(=O)(=O)N(C)C)c3)cc(C3CC3)nc21	-	-	?	?	?	?
O=[N+]([O-])c1ccc(O)c(-c2nc(-c3ccccc3)c(-c3cccs3)[nH]2)c1	-103	-	?	?	?	6.3µM
CC1CC(C)CN(CC(=O)N2CCCc3c2c(=O)oc2ccc(OCc4ccccc4)cc32)C1 (centres undefined)	-	-	?	?	10µM	11.2µM
CN(CC(=O)Nc1ccc(S(=O)(=O)N2CCCC2)cc1)Cc1ccc(Cl)cc1	-	-	-	?	?	?
COc1ccc(N2CCN(C(=O)COC(=O)CCc3ccccc3)CC2)cc1	-	-	-	.	.	-
COc1ccccc1Oc1ccc2c(c1)C(=O)N(c1cccc3ncccc13)C2=O	-	-	20µM	-	?	?
CCOC(=O)[C@]12CCC=C1N(Cc1ccc(Cl)cc1Cl)C(=O)[C@H](CC(=O)NCc1cccc3ccccc13)C2	-	.	-	.	.	.
CCc1cccc(CC)c1NC(=O)C1CN(S(=O)(=O)c2ccccc2)CCN1S(=O)(=O)c1ccccc1 (centres undefined)	-	-	-	-	?	13µM
c1ccc(-c2ncc(-c3ccn[nH]3)s2)cc1	-	-	-	?	?	-
COC(=O)c1c(C)oc2ccc(N(C(=O)c3ccncc3)S(=O)(=O)c3ccc(C)cc3C)cc12	-92.4	-	?	?	5.62µM	1.58µM
CCNc1c(NC(=O)C2CCC(C)CC2)c(=O)oc2ccccc12 (centres undefined)	?	-	-	-	-	-
CC[C@]12c3[nH]c4ccc(Cl)cc4c3CCN1C(=O)[C@@H](CC(=O)NCc1ccco1)C[C@@H]2C(=O)N1CCN(C(=O)C2CC2)CC1	-	-	-	.	.	-
CCOC(=O)c1[nH]c(C)c(C(=O)OC)c1C	-	-	-	?	?	-
COc1ccc(-c2cc(CNc3nc(NC(C)C)nc4cc(-c5ccccc5)sc34)on2)cc1	-99	.	-	.	.	.
